PubChem BioAssay
“And” between values parts separate entries of the source, which are not always exact repeats. Identical values can stand only once. Inconclusive results are not listed. For some of these results: Results with a measured potency or affinity are listed apart. The source made the active and inactive calls. Unless noted, no rule for the calls is given here.

Columns and labels:
[1] = antimalarial activity against Dd2 strain (AID 2302;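 active = growth inhibition above 50% at the single 2 µM test dose, taken to imply half-maximal potency below 2 µM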;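 also: 0% = DMSO untreated growth and 100% = chloroquine plus artemisinin killed control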); conditions: P. falciparum Dd2 in RBCs, LDH growth readout, 72 h; at 2 µM; stronger effect = higher value
[2] = human hepatoma cell viability loss – ATP luminescence, cytotoxicity control for P. falciparum antimalarial project, primary screen (AID 2303;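 active = inhibition above 50%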;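 also: 0% = DMSO wells and 100% = digitonin-killed cells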); conditions: HepG2 viability, 24-48 h, at 10 µM, stronger effect = higher value
[3] = molecular target: L-lactate dehydrogenase (Plasmodium falciparum (isolate CDC / Honduras)) (UniProt Q27743); experiment: PfLDH activity inhibition – cell lysate, 3D7 strain, counter-screen for P. falciparum growth inhibition project (AID 2304);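 also: 0% = vehicle and 100% = reference inhibitor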; conditions: P. falciparum 3D7 crude extract, LDH APAD/NBT absorbance; at 2 µM; stronger effect = higher value
[4] = inhibition of 3D7 malaria parasite growth – strain 3D7 (AID 2306);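 also: 0% = DMSO wells and 100% = chloroquine plus artemisinin control wells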; conditions: P. falciparum 3D7 erythrocytic growth, LDH absorbance, 72 h; at 2 µM; stronger effect = higher value
[5] = molecular target: Calcium-dependent protein kinase 1 (Plasmodium falciparum (isolate 3D7)) (UniProt P62344); experiment: PfCDPK1 kinase inhibitors, biochemical, TCAMS library (AID 1159585; cut-off not given, nearly all actives have IC50 up to about 0.98 µM;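 also: inhibitors leave more ATP so luminescence rises with inhibition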); conditions: recombinant PfCDPK1, Kinase-Glo ATP depletion luminescence
[6] = molecular target: Plasmodium falciparum protein kinase 6 (PK6, PF3D7_1337100) (UniProt Q8IDW1); experiment: PfPK6 kinase inhibitors, biochemical, TCAMS library (AID 1159586); conditions: recombinant PfPK6, Kinase-Glo ATP depletion luminescence
[7] = molecular target: Protein kinase 7 (PK7), Plasmodium falciparum 3D7 (PF3D7_0213400) (UniProt Q7YTF7); experiment: inhibition of Plasmodium PK7 catalytic activity – biochemical, TCAMS antimalarial set, Kinase-Glo luminescence (AID 1159587); conditions: recombinant PfPK7, Kinase-Glo ATP depletion luminescence
[8] = molecular target: Calcium-dependent protein kinase 4 (Plasmodium falciparum (isolate 3D7)) (UniProt Q8IBS5); experiment: PfCDPK4 kinase inhibitors, biochemical, TCAMS library (AID 1159588; cut-off not given, nearly all actives have IC50 up to about 0.91 µM); conditions: recombinant PfCDPK4, Kinase-Glo ATP depletion luminescence
[9] = test system: Aerobactin synthetase IucA (Klebsiella pneumoniae); experiment: inhibition of K. pneumoniae IucA enzyme – biochemical, Tocris library, absorbance (AID 1345561); conditions: purified IucA enzyme assay, absorbance (OD) read-out; stronger effect = lower value;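 tested at 8 µM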;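 also: 100% = enzyme without compound and 0% = no enzyme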
[10] = viability loss with induced miR-34 in A549 – imaging, A549 dox-inducible miR-34, nuclei and caspase counts, primary screen (AID 1347080;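 active = compounds whose cell count with miR-34 switched on is under 0.7 times the count with it off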); conditions: A549 miR-34 inducible, Hoechst nuclei count, 48 h
[11] = galactose survival enhancers in mitochondrial complex I cybrids – cell-based, galactose medium, ATP luminescence, primary screen (AID 1645843;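 active = z-score of at least 1.8 in each of two replicates, scored against plate mean and spread of sample wells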;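 also: positive z means more ATP and so rescue of galactose-driven cybrid death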); conditions: complex I mutant cybrid cells, 72 h, stronger effect = higher value
[12] = compounds altering circadian rhythm period length – cell-based, LOPAC library, luminescence reporter (AID 2774); conditions: circadian reporter cells, at 7 µM, actives lie on both sides;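 also: values are relative to mean of DMSO wells on each plate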
[13] = test system: Hepatitis C virus NS3 helicase; experiment: blockers of NS3h binding to ssDNA – biochemical, fluorescence polarization, LOPAC1280 library, primary screen (AID 687035; in the data active = inhibition above about 37%); conditions: Purified HCV NS3 helicase, Cy5-dT15 ssDNA binding fluorescence polarization; stronger effect = higher value; concentration not given here
[14] = compounds altering Cy5-DNA-NS3h complex signal – biochemical, LOPAC1280, artefact control for HCV NS3 helicase inhibitor project (AID 687037); conditions: Cy5-DNA-NS3h complex fluorescence interference counterscreen
[15] = viability loss in pontine glioma line – cell-based, SU-DIPG-XIII, MIPE4.0, CellTiter-Glo, qHTS, dose response (AID 1347061; cut-off not given, nearly all actives have AC50 up to about 37 µM;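 also: cells exposed to compound for 48 hours before readout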); conditions: CellTiter-Glo ATP luminescence
[16] = viability loss in pontine glioma line – cell-based, JHH-DIPG-1, MIPE4.0, CellTiter-Glo, qHTS, dose response (AID 1347062; cut-off not given, nearly all actives have AC50 up to about 27 µM); conditions: JHH-DIPG-1 viability, CellTiter-Glo ATP luminescence
[17] = MELAS cybrid and Rieske KO viability enhancers – cell-based, MELAS cybrids, Rieske KO mouse fibroblasts, CellTiter-Glo, primary screen (AID 1508586;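 active = mean z-score across replicates of 1.96 or higher in either the MELAS or the Rieske mutant cell line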;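 also: z relative to plate mean and SD of compound and empty wells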); conditions: low glucose
[18] = chitosan synthesis blockers in C. neoformans – flow cytometry, Cibacron Brilliant Red staining (AID 1347148); conditions: Cryptococcus neoformans chitosan, stronger effect = lower value; at 10 µM unless noted;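 also: compound exposure lasted three days at 37 degrees C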
[19] = stronger effect = lower value, cell number ratio, induced over uninduced
[20] = measured here: relative caspase fold change +Dox/-Dox
[21] = measured here: total cells with miR-34 induction, stronger effect = lower value
[22] = measured here: total cells without miR-34 induction

Chain of Calcium-dependent protein kinase 1 (Plasmodium falciparum (isolate 3D7)) (P62344 whole entry, looked up): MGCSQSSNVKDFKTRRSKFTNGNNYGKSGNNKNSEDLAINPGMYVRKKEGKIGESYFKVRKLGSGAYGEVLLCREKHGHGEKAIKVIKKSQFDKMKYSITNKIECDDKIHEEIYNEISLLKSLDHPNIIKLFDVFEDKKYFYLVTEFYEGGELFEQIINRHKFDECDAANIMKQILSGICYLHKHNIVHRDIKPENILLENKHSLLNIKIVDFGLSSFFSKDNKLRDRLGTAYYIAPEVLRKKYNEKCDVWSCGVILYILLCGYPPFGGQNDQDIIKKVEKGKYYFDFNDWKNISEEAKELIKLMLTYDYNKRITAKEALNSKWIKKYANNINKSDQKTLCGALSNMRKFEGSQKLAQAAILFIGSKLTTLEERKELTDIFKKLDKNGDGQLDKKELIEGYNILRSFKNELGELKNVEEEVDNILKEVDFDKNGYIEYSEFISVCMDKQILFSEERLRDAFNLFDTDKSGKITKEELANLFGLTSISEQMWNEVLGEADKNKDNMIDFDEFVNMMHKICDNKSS
Chain of Plasmodium falciparum protein kinase 6 (PK6, PF3D7_1337100) (Q8IDW1 1-305): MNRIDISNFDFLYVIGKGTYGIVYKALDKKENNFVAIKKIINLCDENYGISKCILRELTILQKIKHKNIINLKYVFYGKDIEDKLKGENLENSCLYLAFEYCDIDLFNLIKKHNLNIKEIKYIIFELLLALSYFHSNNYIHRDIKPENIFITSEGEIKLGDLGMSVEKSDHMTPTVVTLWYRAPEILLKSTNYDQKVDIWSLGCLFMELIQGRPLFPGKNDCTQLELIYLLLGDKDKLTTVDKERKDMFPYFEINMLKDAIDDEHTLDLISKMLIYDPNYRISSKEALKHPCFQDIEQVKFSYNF
Chain of L-lactate dehydrogenase (Plasmodium falciparum (isolate CDC / Honduras)) (Q27743 whole entry, looked up): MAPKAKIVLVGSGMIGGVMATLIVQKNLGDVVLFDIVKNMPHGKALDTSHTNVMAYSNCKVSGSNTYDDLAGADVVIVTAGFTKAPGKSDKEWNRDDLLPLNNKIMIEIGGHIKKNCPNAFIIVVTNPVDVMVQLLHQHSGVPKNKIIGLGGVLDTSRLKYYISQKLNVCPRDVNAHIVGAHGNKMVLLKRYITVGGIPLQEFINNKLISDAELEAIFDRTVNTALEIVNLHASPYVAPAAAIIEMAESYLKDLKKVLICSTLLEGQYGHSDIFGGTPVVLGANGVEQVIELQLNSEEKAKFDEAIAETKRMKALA
Chain of Calcium-dependent protein kinase 4 (Plasmodium falciparum (isolate 3D7)) (Q8IBS5 whole entry, looked up): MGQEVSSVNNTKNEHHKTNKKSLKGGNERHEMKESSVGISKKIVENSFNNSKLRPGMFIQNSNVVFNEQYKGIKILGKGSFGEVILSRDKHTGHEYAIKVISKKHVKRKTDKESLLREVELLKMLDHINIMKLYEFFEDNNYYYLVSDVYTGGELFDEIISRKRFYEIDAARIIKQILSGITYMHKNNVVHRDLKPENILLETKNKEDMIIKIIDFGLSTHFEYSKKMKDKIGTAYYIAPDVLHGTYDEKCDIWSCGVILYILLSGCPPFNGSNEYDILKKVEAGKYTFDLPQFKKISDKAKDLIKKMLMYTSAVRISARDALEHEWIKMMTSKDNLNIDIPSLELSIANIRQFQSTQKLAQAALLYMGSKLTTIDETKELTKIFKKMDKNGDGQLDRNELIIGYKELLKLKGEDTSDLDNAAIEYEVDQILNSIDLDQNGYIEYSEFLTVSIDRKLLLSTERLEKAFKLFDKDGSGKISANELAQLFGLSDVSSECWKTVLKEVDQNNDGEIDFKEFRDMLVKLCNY
Chain of Protein kinase 7 (PK7), Plasmodium falciparum 3D7 (PF3D7_0213400) (Q7YTF7 1-343): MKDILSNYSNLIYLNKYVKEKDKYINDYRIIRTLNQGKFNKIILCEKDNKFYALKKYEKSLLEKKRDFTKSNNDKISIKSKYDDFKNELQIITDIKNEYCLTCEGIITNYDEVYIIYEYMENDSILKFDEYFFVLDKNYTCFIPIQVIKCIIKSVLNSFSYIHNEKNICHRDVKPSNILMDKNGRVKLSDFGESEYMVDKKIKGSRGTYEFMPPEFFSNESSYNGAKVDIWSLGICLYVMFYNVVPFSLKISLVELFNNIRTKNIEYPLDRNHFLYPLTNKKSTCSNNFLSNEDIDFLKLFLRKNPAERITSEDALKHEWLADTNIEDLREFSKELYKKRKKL

COc1ccc2ncc(F)c(CCN3CC[C@H](NCc4cc5c(s4)CCCN5)[C@H](O)C3)c2n1
growth inhibition [1]: 16% (inactive)
inhibition [2]: 2% (inactive)
inhibition [3]: 0% (inactive)
growth inhibition [4]: 96% (active)
outcome [5]: inactive
outcome [6]: inactive
outcome [7]: inactive
outcome [8]: inactive

O=C(/C=C/c1ccc(Cl)c(Cl)c1)NCCCCCN1CCC(NC(=O)Nc2cccc(C(F)(F)F)c2)CC1
growth inhibition [1]: 11% (inactive)
inhibition [2]: 61% (active)
inhibition [3]: 4% (inactive)
growth inhibition [4]: 102% (active)
outcome [5]: inactive
outcome [6]: inactive
outcome [7]: inactive
outcome [8]: inactive

CC1(C)C(=O)NC2=C1C(=O)C(=O)c1ccccc12
inhibition [2]: -8% (inactive)
inhibition [3]: 1% (inactive)
growth inhibition [4]: 93% (active)
outcome [5]: inactive
outcome [6]: inactive
outcome [7]: inactive
outcome [8]: inactive
remaining activity [9]: 80.1% (inactive)
fold change [10, 19]: 0.672 (active)
fold change [10, 20]: 1.77
cell count [10, 21]: 1170
cell count [10, 22]: 1740
z-score [11]: -0.705 (inactive)

O=C(Nc1cccc(C(F)(F)F)c1)Nc1ccc(Cl)c(Cl)c1
growth inhibition [1]: 100% (active)
inhibition [2]: 5% (inactive)
inhibition [3]: -4% (inactive)
growth inhibition [4]: 100% (active)
outcome [5]: inactive
outcome [6]: inactive
outcome [7]: inactive
outcome [8]: inactive

OC(CN1CCN(c2cccc(Cl)c2)CC1)C(c1ccccc1)c1ccccc1 (stereo not drawn)
growth inhibition [1]: 4% (inactive)
inhibition [2]: -2% (inactive)
inhibition [3]: -2% (inactive)
growth inhibition [4]: 85% (active)
period change [12]: -0.085 h (inactive)
inhibition [13]: -4% (inactive)
fluorescence ratio (interference) [14]: 0.9 (inactive)
outcome [5]: inactive
outcome [6]: inactive
outcome [7]: inactive
outcome [8]: inactive
remaining activity [9]: 112% (inactive)
AC50 [15]: 23.5 µM (active)
outcome [16]: inactive
fold change [10, 19]: 0.897 (inactive) and 1 (inactive)
fold change [10, 20]: 0.676 and 0.73
cell count [10, 21]: 8580 and 6630
cell count [10, 22]: 9570 and 6630
z-score ([17]; MELAS cybrid survival, CellTiter-Glo 48 h, stronger effect = higher value): -0.304 (inactive)
z-score ([17]; Rieske KO mouse fibroblast survival, CellTiter-Glo 72 h): 0.565
z-score [11]: -0.82 (inactive)

O=C(CCCCCNC(=O)c1ccc(O)c(-c2ccc(Cl)c(Cl)c2)c1)NCCN1CCCCC1
growth inhibition [1]: 1% (inactive)
inhibition [2]: -4% (inactive)
inhibition [3]: 0% (inactive)
growth inhibition [4]: 93% (active)
outcome [5]: inactive
outcome [6]: inactive
outcome [7]: inactive
outcome [8]: inactive

O=C(NCCCCCN1CCC(c2c[nH]c3ccccc23)CC1)Nc1ccc(I)cc1
growth inhibition [1]: -1% (inactive)
inhibition [2]: 51% (active)
inhibition [3]: 2% (inactive)
growth inhibition [4]: 100% (active)
outcome [5]: inactive
outcome [6]: inactive
outcome [7]: inactive
outcome [8]: inactive

Nc1nc(NCC2CCC(CNS(=O)(=O)c3cccc4ccccc34)CC2)nc2ccccc12 (stereo not drawn)
growth inhibition [1]: 42% (inactive)
inhibition [2]: 9% (inactive)
inhibition [3]: 7% (inactive)
growth inhibition [4]: 97% (active)
outcome [5]: inactive
outcome [6]: inactive
outcome [7]: inactive
outcome [8]: inactive
remaining activity [9]: 92.3% (inactive)
fold change [10, 19]: 0.954 (inactive)
fold change [10, 20]: 0.891
cell count [10, 21]: 322
cell count [10, 22]: 338
z-score [11]: -0.705 (inactive)

O=C(Nc1cccc(CN2CCCN(Cc3ccc(O)cc3)CC2)c1)c1cccc(Cl)c1
growth inhibition [1]: 41% (inactive)
inhibition [2]: 10% (inactive)
inhibition [3]: 5% (inactive)
growth inhibition [4]: 96% (active)
outcome [5]: inactive
outcome [6]: inactive
outcome [7]: inactive
outcome [8]: inactive

COc1ccc(CCn2c(=N)c(C(=O)NCc3cccnc3)cc3c(=O)n4cccc(C)c4nc32)cc1
growth inhibition [1]: 12% (inactive)
inhibition [2]: 5% (inactive)
inhibition [3]: 0% (inactive)
growth inhibition [4]: 92% (active)
outcome [5]: inactive
outcome [6]: inactive
outcome [7]: inactive
outcome [8]: inactive

CCOc1ccc(-c2nc3ccc(-c4nc5ccc(N6CCN(C)CC6)cc5[nH]4)cc3[nH]2)cc1
growth inhibition [1]: 99% (active)
inhibition [2]: 16% (inactive)
inhibition [3]: 1% (inactive)
growth inhibition [4]: 100% (active)
outcome [5]: inactive
outcome [6]: inactive
outcome [7]: inactive
outcome [8]: inactive
fold change [10, 19]: 1.13 (inactive)
fold change [10, 20]: 0.41
cell count [10, 21]: 805
cell count [10, 22]: 711
fold fluorescence [18]: 1.62 [at 110.5 µM] (inactive)

CCCC(C)NC(=O)C(N)Cc1cccc(I)c1 (stereo not drawn)
growth inhibition [1]: 65% (active)
inhibition [2]: 11% (inactive)
inhibition [3]: 0% (inactive)
growth inhibition [4]: 95% (active)
outcome [5]: inactive
outcome [6]: inactive
outcome [7]: inactive
outcome [8]: inactive

CCCCCCCc1ccc(-c2c(C)[nH]c(C)c(Cl)c2=O)cn1
growth inhibition [1]: 96% (active)
inhibition [2]: -4% (inactive)
inhibition [3]: -2% (inactive)
growth inhibition [4]: 99% (active)
outcome [5]: inactive
outcome [6]: inactive
outcome [7]: inactive
outcome [8]: inactive

C[C@@H]1CN(c2nc(NCCc3ccc(O)cc3)nc(NCc3ccccc3-c3ccc(C(F)(F)F)cc3)n2)C[C@H](C)N1
growth inhibition [1]: 68% (active)
inhibition [2]: 24% (inactive)
inhibition [3]: 7% (inactive)
growth inhibition [4]: 100% (active)
outcome [5]: inactive
outcome [6]: inactive
outcome [7]: inactive
outcome [8]: inactive

O=C(NC1CCN(Cc2ccccc2)CC1)c1ccc(-c2nc3cc(F)c(F)cc3[nH]2)s1
growth inhibition [1]: 97% (active)
inhibition [2]: 6% (inactive)
inhibition [3]: 1% (inactive)
growth inhibition [4]: 101% (active)
outcome [5]: inactive
outcome [6]: inactive
outcome [7]: inactive
outcome [8]: inactive

Cc1cnc(N)c(/C=C/c2cncc(C(=O)NCCc3ccc(Cl)cc3Cl)c2)c1
growth inhibition [1]: 100% (active)
inhibition [2]: 2% (inactive)
outcome [5]: inactive
outcome [6]: inactive
outcome [7]: inactive
outcome [8]: inactive

Cc1cc(-c2ccc(O)c(CNC3CCCCC3)c2)cnc1N
growth inhibition [1]: 100% (active)
inhibition [2]: 27% (inactive)
inhibition [3]: -4% (inactive)
growth inhibition [4]: 102% (active)
outcome [5]: inactive
outcome [6]: inactive
outcome [7]: inactive
outcome [8]: inactive
